MCF10A rereplic – inducers of DNA re-replication in MCF 10A breast cells; 350,000 tested, 2.9% active; MCF 10A DNA re-replication, Hoechst nuclear intensity, 48 h; Potency, µM (series often up to 46.1 µM), for inactives: at the highest dose activity, positive = re-replication, usual class: activators; note: potency is the fitted concentration of half-maximal effect; % of control where 0% means no effect; nearly all actives have a fitted effect of over 50% in size
Giardia kill – Giardia lamblia killing | 340,000 tested, 0.15% active | Giardia lamblia trophozoite viability | AID 540267 | activity change, % at 7.66 µM, hits read low; in the data active = activity change below about -80%; inconclusive = between about -30% and that limit;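 note: parasites exposed to compound for two days anaerobically before the ATP read; % is set by controls: 0 for no effect and ±100 for the full control effect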
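Trophozoite viability was measured as ATP-dependent luminescence, read 15-30 min after reagent addition. Before that, parasites at 100 cells/well were exposed to compounds for 48 h, anaerobically, at 37 deg C.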
KB-3-1 tox – kills parental KB-3-1 adenocarcinoma cells | 400,000 tested, 1.4% active | KB-3-1 viability, CellTiter-Glo ATP luminescence, 72 h | Potency, µM (series often up to 46.1 µM), usual class: cytotoxic | AID 1347075; note: potency is the fitted concentration of half-maximal effect; % is set by controls: 0 for no effect and ±100 for the full control effect; nearly all actives have a fitted effect of over 60% in size
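Parental KB-3-1 viability, qHTS format: 72 h compound exposure, 37 °C; CellTiter-Glo; media-only wells and DMSO plates as controls; concentration-effect fits on corrected data.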
ASM inhibitor – blocks human secretory acid sphingomyelinase. placental ASM, HMU-PC fluorogenic substrate, 60 min. Potency, µM (highest dose often 57.5 µM), for inactives: at the top dose activity change, negative = inhibition, hits mostly inhibitors. 340,000 tested, 0.006% active. AID 504937; note: potency is the fitted concentration of half-maximal effect
Target sequence (P17405 47-631 limits assumed): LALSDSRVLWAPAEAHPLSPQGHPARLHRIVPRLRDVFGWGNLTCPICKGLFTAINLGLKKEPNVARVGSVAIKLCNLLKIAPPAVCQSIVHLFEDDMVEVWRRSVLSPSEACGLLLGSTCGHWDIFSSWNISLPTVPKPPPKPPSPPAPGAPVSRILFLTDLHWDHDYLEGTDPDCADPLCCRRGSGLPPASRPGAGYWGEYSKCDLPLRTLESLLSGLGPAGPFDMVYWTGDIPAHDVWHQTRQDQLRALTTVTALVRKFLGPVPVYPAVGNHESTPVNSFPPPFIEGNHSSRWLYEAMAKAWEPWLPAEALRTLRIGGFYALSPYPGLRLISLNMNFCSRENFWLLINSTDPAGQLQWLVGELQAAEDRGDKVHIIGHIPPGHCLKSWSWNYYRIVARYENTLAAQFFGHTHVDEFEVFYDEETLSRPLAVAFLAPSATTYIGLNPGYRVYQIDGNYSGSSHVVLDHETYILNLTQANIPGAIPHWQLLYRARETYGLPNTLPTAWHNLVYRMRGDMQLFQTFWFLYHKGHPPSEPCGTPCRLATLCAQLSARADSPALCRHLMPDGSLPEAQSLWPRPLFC
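Fluorescence read-out (Ex 386 nm, Em 447 nm) after stopping the reaction at pH 10. Enzyme: ASM from human placenta; substrate HMU-PC0, 9 uM final; 60 min, 37 °C. Compound preincubation 10 min, ambient temperature.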
KB-V1 cytotox – kills drug-selected multidrug resistant KB-V1 cells; 400,000 tested, 3.4% active; Potency, µM (highest dose often 46.1 µM), most hits filed as cytotoxic; KB-V1 MDR cells viability, CellTiter-Glo, 72 h; note: potency is the fitted concentration of half-maximal effect; % is set by controls: 0 for no effect and ±100 for the full control effect; nearly all actives have a fitted effect of over 60% in size
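Drug-selected KB-V1 cells, grown in DMEM lacking phenol red with 10% FBS, receive compound titrations; after three days at 37 degrees C, surviving cell ATP is quantified by CellTiter-Glo luminescence and responses normalized and curve-fitted.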
SW480 rereplic – DNA re-replication induction in SW480 cells | SW480 DNA re-replication, Hoechst DNA content imaging, 48 h | Potency, µM (doses to about 46.1 µM), for the others: at the top dose re-replication activation, actives largely listed as activators | 340,000 tested, 1.8% active | AID 624297; note: potency is the fitted concentration of half-maximal effect; % of control where 0% means no effect; nearly all actives have a fitted effect of over 55% in size
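Per well, 250 cells were exposed to pinned compound for 48 hr. Nuclear DNA was visualised with Hoechst (40 min, 37 C) and total object intensity recorded by fluorescence scanning.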
An asterisk follows results filed as active; i = inactive; u = inconclusive; x = not tested or not shown; [ ] = dose if it differs, or a comment. A selection: hits, their analogues and other compounds. The true share with any hit is near 6.9%. Unless noted, calls come from the whole dose curve; as a rule, active = well fitted curve in the direction sought with a large enough effect; inconclusive = small, poorly fitted or top-dose-only effect, or another doubt; inactive = no such curve, though single readings can be large; an effect the other way counts as inactive or inconclusive.

SMILES	MCF10A rereplic	Giardia kill	KB-3-1 tox	ASM inhibitor	KB-V1 cytotox	SW480 rereplic
COc1cc2cc(CNc3ccccc3)c(=O)n(CC(=O)Nc3cccc(Cl)c3C)c2cc1OC	x	x	i	x	i	x
Cc1ccc(S(=O)(=O)N2CCN(c3ccc(C(=O)N4CCOCC4)cc3[N+](=O)[O-])CC2)cc1	u	-9	i	-2%	2.9µM*	-6%
Clc1ccc(C[n+]2csc3ccccc32)cc1	-1%	15	i	-5%	23µM*	-706%
CCN(CC)C(=O)c1sc(NC(=O)c2ccc(Br)o2)c(C(=O)OC)c1C	u	7	i	-1%	9.2µM*	9%
CC(=O)/C(C#N)=C1\NC(=O)C(Cc2ccc(C)c(Cl)c2)S1 (configuration not stated)	u	-5	18µM*	-1%	9.2µM*	-10%
C(=N\NC(=Nc1ccccc1)c1ccccn1)/c1ccccn1	u	7	u	3%	16µM*	u
O=C(C[n+]1cccc(I)c1)c1ccc(F)cc1	x	x	i	x	i	x
CCCC(=O)N(CCc1ccc(OC)cc1)Cc1nc2ccccc2c(=O)[nH]1	5%	-1	i	-1%	15µM*	-2%
CCCCN(CCCC)CC(O)CN(c1cc([N+](=O)[O-])ccc1OC)S(=O)(=O)c1ccccc1 (configuration not stated)	13%	0	u	1%	2.6µM*	u
COc1ccc(C2CC(c3ccccc3)Oc3cc(OC)ccc32)cc1 (configuration not stated)	x	3	x	x	x	x
O=C(CC1C(=O)N(c2ccccc2)C(=O)N1Cc1ccc2c(c1)OCO2)Nc1ccccc1 (configuration not stated)	x	x	i	x	i	x
Cc1ccccc1CNC(=O)CN1CCSc2ccccc21	x	x	i	x	u	x
CCOC(=O)C1CCCN(CCC(=O)Nc2ccc(OC)cc2OC)C1 (configuration not stated)	x	x	i	x	i	x
CC(=O)[C@@]1(O)Cc2c(O)c3c(c(O)c2[C@H](O[C@H]2C[C@H](N)[C@H](O)[C@H](C)O2)C1)C(=O)c1ccccc1C3=O	x	x	0.18µM*	x	u	x
COc1ccc(S(=O)(=O)NCC2CCCN(Cc3cccc(C(C)=O)c3)C2)cc1 (configuration not stated)	u	-14	i	-1%	i	-1%
Cc1ccccc1C(=O)N1CCN(c2ccc(NC(=O)c3ccc4c(c3)OCCO4)cc2)CC1	16µM*	5	u	-1%	8.2µM*	-8%
Cc1ccc(Cl)cc1N1CCN(C(=O)c2ccc(NC(=O)c3nsc4ccccc34)cc2)CC1	x	x	i	x	i	x
O=C(CCCN=C1NS(=O)(=O)c2ccccc21)OCC(=O)c1ccc(F)cc1	0%	-1	i	x	u	-35%
COc1cc(/C=N/N=C(/N)c2nonc2N)cc(Br)c1OCc1ccccc1C	13µM*	-11	i	-8%	i	1%
COc1cccc(C(=O)N2N=C(c3ccccc3)CC2(O)C(F)(F)F)c1 (configuration not stated)	u	-4	i	-7%	16µM*	1%
CC(C)CCSc1nc(N)c(C#N)cc1C#N	17%	-17	i	46%	21µM*	-1%
CCOc1ccccc1NC(=O)C1=C(C)NC(=S)NC1c1cccs1 (configuration not stated)	-70%	23	i	3%	13µM*	-10%
CC(NC(=O)CSc1nc2ccccc2n1C)c1ccccc1 (configuration not stated)	1%	-23	i	4%	i	-12%
Cc1cc(C)nc(NS(=O)(=O)c2ccc(NC(=S)NC(=O)c3cccnc3)cc2)n1	3%	0	i	11%	i	-4%

Assay outcomes as filed in PubChem.
